Screening results from PubChem BioAssay.
Cav32 inh – Cav3.2 calcium influx blockers – cell-based, Fluo-4 calcium fluorescence, FDSS, MLSMR library, primary screen; B-score at 10 µM; AID 449739, 2010; Cav3.2-expressing cells; hits give low values; hit rate 4% among 100,000;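 active = single-dose well whose peak fluorescence ratio is a statistical outlier from its plate by either plate-standardised score or position-corrected B-score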
PLAP activator – PLAP enzyme activators, biochemical, luminescence, HTS; Alkaline phosphatase, placental type (Homo sapiens), P05187; purified PLAP enzyme, luminescent substrate read-out; hits give high values; activation fold at 20 µM; hit rate 1.2% among 96,000; AID 696, 2007; in the data active = activation fold above about 2
PostGolgi ctrl – growth inhibition of yeast control strain, primary screen, counter-screen for post-Golgi transport modulator project; efflux-deficient yeast background strain, growth absorbance A615, 16 h; inhibition, % at 10 µM; hit rate 5% among 98,000; AID 738, 2007
D1 allo mod – D1 CRE-luciferase signal change, two-sided – cell-based, HEK293 D1, dopamine EC30, D1 allosteric modulator project, primary screen. D(1A) dopamine receptor (Homo sapiens), P21728. dopamine EC30 potentiation; actives deviate in either direction. B-score at 10 µM. hit rate 5.9% among 58,000. AID 641, 2007;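 active = luminescence count or its row- and column-corrected plate score outside the 99.7% band of the plate's sample wells, on either side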
Target sequence (P21728 whole entry, looked up): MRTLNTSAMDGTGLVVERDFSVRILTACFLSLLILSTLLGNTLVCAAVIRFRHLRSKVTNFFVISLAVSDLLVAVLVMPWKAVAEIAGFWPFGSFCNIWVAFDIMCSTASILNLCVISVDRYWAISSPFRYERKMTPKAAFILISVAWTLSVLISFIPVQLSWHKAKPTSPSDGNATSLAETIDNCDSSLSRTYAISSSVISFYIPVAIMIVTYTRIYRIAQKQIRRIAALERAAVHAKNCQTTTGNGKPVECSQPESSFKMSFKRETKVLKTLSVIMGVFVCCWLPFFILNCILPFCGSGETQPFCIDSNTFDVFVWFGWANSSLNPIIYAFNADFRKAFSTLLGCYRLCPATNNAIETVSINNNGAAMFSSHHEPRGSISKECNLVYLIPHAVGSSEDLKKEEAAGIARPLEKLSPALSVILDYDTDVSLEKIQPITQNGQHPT
PostGolgi yeast – phenotypic screen on post-Golgi transport, primary screen; inhibition, % at 10 µM; post-Golgi transport phenotypic cell assay; AID 739, 2007; hit rate 0.9% among 98,000;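 also: yeast cells grown in 1536-well plates; yeast grown about 18 h at 30C before absorbance read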
DAT uptake mod – changed hDAT dopamine uptake under cocaine IC80, either direction, primary screen, cocaine antagonist project, cell-based, LLC-PK1 hDAT, [14C]-dopamine uptake, MLSMR. Sodium-dependent dopamine transporter (Homo sapiens), Q01959. LLC-PK1 hDAT cells, [14C]-dopamine uptake with cocaine IC80; actives deviate in either direction. B-score at 10 µM. hit rate 1.3% among 110,000;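 active = Z score or B-score, a plate-position-corrected score, falls beyond the plate's 99.7% confidence bounds, in either direction; inactive = both scores lie inside the 99.7% bounds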;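 also: scored against the spread of the other compound wells on the same plate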
D1 mod confirm – D1 receptor positive allosteric modulators, retest, confirmation, cell-based, HEK293 D1, CRE-luciferase, duplicate; shares compounds with D1 allo mod; dopamine EC30 potentiation; hits give high values; luminescence at 10 µM; hit rate 88% among 2,200; AID 642, 2007;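 active = luminescence in either of two replicates above the same-plate mean plus 3 SD of the low-dose dopamine control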
D1 ag no DA – D1 receptor agonism without dopamine, confirmation, mechanism study for D1 allosteric modulator project, cell-based, HEK293 D1, CRE-luciferase, secondary assay 1; luminescence at 10 µM; luminescence, no dopamine; hits give high values; shares compounds with D1 allo mod; hit rate 0.8% among 1,900; in the data active = luminescence above about 3900
Isoprot counter – counter-screen for D1 modulators: isoproterenol response in HEK293 cells | shares compounds with D1 allo mod | hit rate 63% among 2,200 | calls only at 10 µM | AID 647 | HEK293 D1 CRE-luciferase, isoproterenol EC30 counter-screen;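 active = luminescence in either replicate above plate mean of wells with a partly effective reference agonist dose plus 3 SD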;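 also: isoproterenol raises cAMP through native beta-adrenoceptor Gs so signal bypasses D1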
The depositor's hits bear a star; i = inactive; x = not tested or not shown; + = active, no number. A selection: hits, their analogues and other compounds. The true share with any hit is near 12%. Rule as the data show it, unless noted: active = inhibition above about 30%; inactive = the rest.

SMILES	Cav32 inh	PLAP activator	PostGolgi ctrl	D1 allo mod	PostGolgi yeast	DAT uptake mod	D1 mod confirm	D1 ag no DA	Isoprot counter
Cc1ccc(S(=O)(=O)NCCSCc2ccccc2)cc1	x	x	16	x	-1	0.22	x	x	x
O=c1[nH]c2ccsc2c(=O)n1-c1ccc(F)c(Cl)c1	0.37	1	0	8.3*	14	0.17	14224*	1628	+
CC1(C)Cc2c(c(-c3ccco3)[nH]c(=O)c2C#N)CO1	1.9	x	0	4.3*	16	1.6	15660*	1772	+
COC(=O)c1cccc(Nc2nc3ccccc3nc2C)c1	1.3	1	53*	5.2*	16	1.6	9552*	1624	+
S=c1[nH]nc(-c2ccncc2)n1Cc1ccco1	-0.34	1	9	-1.1	16	-1.7	x	x	x
Cc1ccc(Cl)cc1NC(=O)CC1NCCNC1=O (stereo not drawn)	0.96	x	x	x	x	-0.048	x	x	x
N#Cc1c(N)oc(-c2ccc3c(c2)OCO3)c1-c1ccc2c(c1)OCO2	-0.32	1	22	4.5*	-3	0.00033	26576*	1760	+
N#Cc1c(N)nc(-c2ccccc2)nc1-c1ccccc1	0.37	0.8	10	18*	-3	-0.16	18844*	1712	i
Cc1noc(C)c1S(=O)(=O)N1CCCC(C(=O)NCc2ccccn2)C1 (stereo not drawn)	1.5	0.9	0	4.2*	6	-0.32	6380*	1568	i
c1ccc2[nH]c(CSc3ncnc4c3oc3ccccc34)nc2c1	-3	1	11	-0.16	0	0.95	x	x	x
C=CCn1c(-c2c[nH]c3ccccc23)n[nH]c1=S	-0.85	1.6	4	0.81	-4	-0.58	x	x	x
CCCn1c(=O)c(C(=O)NCc2ccncc2)c(O)c2ccccc21	-1.1	1.1	15	5.2*	-2	0.76	6720*	1628	i
COC(=O)C[C@H]1c2cc(C(F)(F)F)ccc2S(=O)(=O)N1C1CCCCC1	0.068	x	x	x	x	0.2	x	x	x
Cn1c(CNc2ccc(Cl)cc2)nnc1SCCN1CCCCC1	0.52	x	x	x	x	-0.1	x	x	x
Cc1ccc(-c2nnc(-c3ccccc3)c(N3CCOCC3)n2)cc1	-1.1	1.3	21	x	13	1.3	x	x	x
CC(C)OCCCNC(=O)CCSc1ccc(Cl)cc1	-0.036	1.6	3	x	1	-0.049	x	x	x
COc1ccc(-c2oc3ccc(-c4ccc5c(c4)OCO5)cc3c2-c2ccc(OC)nc2)cc1	-0.039	x	x	x	x	-0.33	x	x	x
COc1ccc(NC(=O)CSc2nc3ccccc3c(=O)n2-c2ccc3c(c2)OCO3)c(OC)c1	-0.67	1	21	3.9*	-3	-0.1	8076*	1568	+
CCCCCNC(=O)c1ccc2c(=O)n(CCOC)c(=O)[nH]c2c1	0.48	0.9	-9	x	25	0.24	x	x	x
Cn1c(CSCc2ccc(Cl)cc2)nnc1SCC(=O)Nc1nc2ccccc2s1	0.8	1	6	x	5	-0.48	x	x	x
CCCCCSc1nnc2c(n1)OC(c1cccn1C)N(C(C)=O)c1ccccc1-2 (stereo not drawn)	-2	1.4	4	2.7*	0	-0.15	5252	1472	i
CCCSc1nsc(SCCC)c1C(N)=O	-0.39	1	11	4.4*	1	-0.15	9628*	1436	i
COc1cccc(C2c3c(oc4ccc(Cl)cc4c3=O)C(=O)N2c2cc(C)on2)c1OC (stereo not drawn)	-2	1.3	10	-0.03	-5	0.91	x	x	x
COc1ccc(CN2C3CCCC2CC(NC(=O)Nc2cccc(C)c2)C3)cc1 (stereo not drawn)	x	x	x	x	x	-0.013	x	x	x
Cc1ccc(-c2cc(-c3ccc4c(c3)OCO4)c(C#N)c(N)n2)o1	-0.88	0.9	2	5.9*	14	0.82	8720*	1720	i
SMILES	Cav32 inh	PLAP activator	PostGolgi ctrl	D1 allo mod	PostGolgi yeast	DAT uptake mod	D1 mod confirm	D1 ag no DA	Isoprot counter
COc1cc(C(=O)NCCC(=O)NC2CCCCCCC2)cc(OC)c1OC	0.4	1	-3	-0.092	-1	1	x	x	x
O=C(N/C(=C/c1ccco1)C(=O)N1CCCCC1)c1cccs1	-0.5	0.9	27	x	-7	-0.74	x	x	x
Cc1cn(-c2cc(C(=O)Nc3ccc(C)c(NC(=O)C(=O)c4c[nH]c5ccccc45)c3)cc(C(F)(F)F)c2)cn1	-0.48	x	x	x	x	-0.29	x	x	x
CCC(C)c1ccc(OCCn2cc(/C=N/NC(=O)CSc3nnc(C)s3)c3ccccc32)cc1 (stereo not drawn)	-1.9	1.6	4	x	-8	-0.71	x	x	x
c1ccc(OCc2nnc3sc(-c4cccs4)nn23)cc1	-1	0.9	12	6.4*	-4	0.38	15144*	1772	+
Cc1cc(NC(=O)c2ccccc2Oc2ccccc2)no1	-0.87	0.9	15	6.2*	-8	-0.035	9100*	1632	i
C=CCOC(=O)C(C#N)c1nc2ccccc2nc1N1CCCC1 (stereo not drawn)	-2.1	1.2	10	3.1*	0	-0.53	15796*	1724	+
CNc1nc(SC)nc(N2CCOCC2)n1	-0.0021	0.9	8	11*	6	-0.78	17184*	2056	+
COC(=O)c1ccc(CN2C(=O)c3ccccc3S2(=O)=O)cc1	-1.3	1.2	8	-2.2	3	-0.031	x	x	x
CCN1CCN(c2nc3ccccc3nc2C(C#N)S(=O)(=O)c2ccc(C)cc2)CC1 (stereo not drawn)	x	1.5	14	x	-3	x	x	x	x
COc1ccc(N2CCN(C(=O)CN(Cc3ccccc3)S(C)(=O)=O)CC2)cc1	-0.21	1.8	1	x	0	0.11	x	x	x
Cn1c2c(c3ccccc31)CC/C2=N\O	1.6	1.1	-5	4.7*	-4	-1	8132*	1360	i
O=C(C1CCN(S(=O)(=O)c2cccc3cccnc23)CC1)N1CCN(Cc2ccccc2)CC1	x	x	x	-0.062	x	x	x	x	x
Cc1ccc(C)n1-n1cnc2scc(-c3cccs3)c2c1=O	-1.7	1.1	-6	17*	-7	1	24272*	1704	+
N#CC1=C(N)OC2=C(C(=O)CCC2)C1CCc1ccccc1 (stereo not drawn)	-0.24	0.9	6	6.4*	11	0.59	7756*	x	i
